Laboratory results published in PubChem BioAssay (Tox21).
A number with no mark means an inactive call. Results filed as inconclusive are left out. A call without a number means that no potency is given here. The source made the active and inactive calls. Unless noted, the call rests on the fitted dose curve; in most records, active means well fitted curve in the direction sought with a large enough effect in the repeat runs; inconclusive means weak or mixed curves; inactive means no such curve, though single readings can be large; an effect the other way counts as inactive or inconclusive.

Experiments:
[1] = qHTS assay to identify small molecule HDAC inhibitors - cell viability counter screen (AID 1259365); further: series mostly up to about 92 µM; nearly all actives have a fitted effect of over 50% in size
Summary of the method: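 Luminescence from CellTiter-Glo, developed 30min at room temperature, reports viability of wild-type HCT-116 cells treated 2hr with compounds at 37 C and 5% CO2 after overnight plating.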

[2] = qHTS assay to identify small molecule agonists of the sonic hedgehog signaling (Shh) pathway - cell viability counter screen (AID 1259366); further: nearly all actives have a fitted effect of over 50% in size
Summary of the method: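 Cytotoxicity counter screen run in the same wells as the Shh reporter assay. NIH/3T3 cells carrying a Gli1 response element–driven luciferase were treated with DMSO-dissolved compounds for 24hr, and live-cell protease activity was measured with CellTiter-Fluor.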

[3] = qHTS assay to identify small molecule antagonists of the sonic hedgehog signaling (Shh) pathway - cell viability counter screen (AID 1259367); further: nearly all actives have a fitted effect of over 55% in size
Summary of the method: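 Tox21 library chemicals were tested on a Gli1-Luc NIH/3T3 clone (2,000 cells/well) stimulated by conditioned medium; viability was quantified as fluorescence from CellTiter-Fluor reagent added at 23 hr.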

[4] = qHTS assay to identify small molecule agonists of the sonic hedgehog signaling (Shh) pathway (AID 1259368; calls by dose curve;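 further: NIH/3T3-derived 3T3Gli1-Luc cells carrying a stable Gli1-driven firefly luciferase reporter; series mostly up to about 92 µM; nearly all actives have a fitted effect of over 15% in size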)
Summary of the method: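 Following a 24 hr incubation with DMSO-dissolved compounds at 37 C, 5% CO2, Gli1-Luc NIH/3T3-derived cells received luciferase reagent for 30 min at room temperature prior to luminescence measurement.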

[5] = qHTS assay to identify small molecule antagonists of the sonic hedgehog signaling (Shh) pathway (AID 1259369; calls by dose curve; further: nearly all actives have a fitted effect of over 45% in size)
Summary of the method: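 Read-out is luminescence from a firefly luciferase gene controlled by the Gli1 response element, in 3T3Gli1-Luc cells pre-incubated 4hr then exposed to compounds and conditioned medium for 24hr.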

[6] = qHTS assay to identify small molecule agonists of the androgen receptor (AR) signaling pathway in the presence of an antagonist - cell viability counter screen (AID 1259379);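 further: MDA-kb2 human breast cancer cells carrying an MMTV luciferase reporter; series mostly up to about 92 µM; nearly all actives have a fitted effect of over 25% in size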
Summary of the method: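 Each compound was tested at 15 concentrations on MDA-kb2 cells in the presence of 3.0uM nilutamide. Viability was measured by CellTiter-Fluor fluorescence after a 16 hr incubation at 37C in a CO2-free atmosphere.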

[7] = qHTS assay to identify small molecule agonists of the estrogen receptor beta (ER-beta) signaling pathway - cell viability counter screen (AID 1259380); further: nearly all actives have a fitted effect of over 30% in size
Summary of the method: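 Compounds dissolved in DMSO were pin-transferred onto ER-beta-UAS-bla HEK293T cells that had settled 6 hr, and exposure ran 16 hr at 37C. Following the reporter read, CellTiter-Glo luminescence after 30 min at room temperature indicated cytotoxicity.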

[8] = qHTS assay to identify small molecule antagonists of the estrogen receptor beta (ER-beta) signaling pathway - cell viability counter screen (AID 1259382);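 further: HEK293T cells carrying ER-beta-UAS-bla reporter stimulated with estradiol; series mostly up to about 92 µM; nearly all actives have a fitted effect of over 55% in size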
Summary of the method: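 CellTiter-Glo ATP luminescence measured after the LiveBLAzer read in the same wells; ER-beta-UAS-bla HEK293T cells, 16 hr compound treatment with 1nM 17-beta-estradiol agonist at 37C, 5% CO2.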

[9] = qHTS assay to identify small molecule agonists or antagonists of the thyroid stimulating hormone receptor (TSHR) signaling pathway - wild type cell line counter screen (AID 1259384; calls by dose curve)
Summary of the method: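 Wild-type Hek293 cells, 800/well, 18 h at 37C, then compound with Ro20-1724 for 30 min RT. cAMP by HTRF (cAMP-d2/anti-cAMP cryptate), 1 h RT, fluorescence read. 15 concentrations, triplicates.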

[10] = target: Thyrotropin receptor (Homo sapiens) (UniProt P16473); assay: qHTS assay to identify small molecule antagonists of the thyroid stimulating hormone receptor (TSHR) signaling pathway (AID 1259385; calls by dose curve; further: nearly all actives have a fitted effect of over 20% in size)
Summary of the method: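 TSHR-HEK293 cells (800/well) plated 18 h, then compounds with Ro20-1724 and TSH at 1.5 ng/mL final, 30 min at room temperature. cAMP quantified by HTRF (cAMP-d2/anti-cAMP-cryptate, 1 h); 15 concentrations in triplicate.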

[11] = qHTS assay to identify small molecule agonists of the estrogen receptor alpha (ER-alpha) signaling pathway in the presence of an antagonist - cell viability counter screen (AID 1259386);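 further: series mostly up to about 92 µM; cells exposed to compounds for 22 h at 37 °C before the viability read; nearly all actives have a fitted effect of over 30% in size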
Summary of the method: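 Using estrogen-depleted VM7Luc4E2 cells, the 15-concentration compound series was applied together with 10.0nM ICI-182,780 and incubated 22hr at 37C/5% CO2. Cell viability was then scored by CellTiter-Fluor.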

[12] = target: Progesterone receptor (Homo sapiens) (UniProt P06401); assay: qHTS assay to identify small molecule agonists of the progesterone receptor (PR) signaling pathway (AID 1346784; calls by dose curve; further: nearly all actives have a fitted effect of over 30% in size)
Summary of the method: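 Beta-lactamase reporter read-out: after 16 hr compound treatment at 37C and a further 2 hr at room temperature with LiveBLAzer B/G FRET substrate, fluorescence was measured in PR-UAS-bla HEK 293T cells grown in 2% charcoal-stripped serum.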

[13] = target: Progesterone receptor (Homo sapiens) (UniProt P06401); assay: qHTS assay to identify small molecule antagonists of the progesterone receptor (PR) signaling pathway (AID 1346795; active means well fitted inhibition curve with a large enough effect in the signal ratio in the repeat runs, not every such curve was filed as active; the % refers to the signal ratio; further: potency means the concentration at half of the fitted maximal effect)
Summary of the method: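 Read-out is fluorescence from the LiveBLAzer B/G FRET substrate, cleaved by a UAS-controlled beta-lactamase in PR-UAS-bla HEK293T cells after 16 hr exposure to compound plus 1 nM promegestone (final), followed by 2 hr at room temperature.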

[14] = qHTS assay to identify small molecule antagonists of the progesterone receptor (PR) signaling pathway - cell viability counter screen (AID 1346798);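 further: HEK293T PR-UAS-bla cells stimulated with the agonist R5020; series mostly up to about 92 µM; nearly all actives have a fitted effect of over 50% in size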
Summary of the method: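 HEK293T PR-UAS-bla, 2% charcoal-stripped FBS; 4 hr pre-plate; cpd + R5020, 16 h 37C; LiveBLAzer read first; then CellTiter-Glo 30 min RT, luminescence.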

[15] = qHTS assay to identify small molecule agonists of the progesterone receptor (PR) signaling pathway - cell viability counter screen (AID 1346799; calls by dose curve; further: nearly all actives have a fitted effect of over 45% in size)
Summary of the method: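 Luminescence from CellTiter-Glo, added after the beta-lactamase FRET read in the same wells, gave cytotoxicity in PR-UAS-bla HEK293T cells treated with compounds for 16 hr at 37C.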

[16] = qHTS assay to identify small molecule antagonists of the TGF-beta/Smad signaling pathway - cell viability counter screen (AID 1346824); further: nearly all actives have a fitted effect of over 50% in size
Summary of the method: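 SBE-bla HEK 293T cells, incubated overnight, then compound plus 0.25 ng/mL TGF-beta1 (stock added) for 5 hr at 37 C. Viability was read in the same wells by CellTiter-Glo luminescence after 30 min at room temperature.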

[17] = target: Estrogen receptor (Homo sapiens) (UniProt P03372); assay: qHTS assay to identify small molecule agonists of the estrogen receptor alpha (ER-alpha) signaling pathway in the presence of an antagonist (AID 1259383; calls by dose curve; further: top concentration of the series differs between compounds; nearly all actives have a fitted effect of over 15% in size)
Summary of the method: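 Luminescent ERE-luciferase reporter, VM7Luc4E2 cells (endogenous ER-alpha); 10.0nM ICI-182,780 final; 15-point compound titration; 22hr at 37C; ONE-Glo, 30min RT.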

Chain of Thyrotropin receptor (Homo sapiens) (P16473 whole entry, looked up): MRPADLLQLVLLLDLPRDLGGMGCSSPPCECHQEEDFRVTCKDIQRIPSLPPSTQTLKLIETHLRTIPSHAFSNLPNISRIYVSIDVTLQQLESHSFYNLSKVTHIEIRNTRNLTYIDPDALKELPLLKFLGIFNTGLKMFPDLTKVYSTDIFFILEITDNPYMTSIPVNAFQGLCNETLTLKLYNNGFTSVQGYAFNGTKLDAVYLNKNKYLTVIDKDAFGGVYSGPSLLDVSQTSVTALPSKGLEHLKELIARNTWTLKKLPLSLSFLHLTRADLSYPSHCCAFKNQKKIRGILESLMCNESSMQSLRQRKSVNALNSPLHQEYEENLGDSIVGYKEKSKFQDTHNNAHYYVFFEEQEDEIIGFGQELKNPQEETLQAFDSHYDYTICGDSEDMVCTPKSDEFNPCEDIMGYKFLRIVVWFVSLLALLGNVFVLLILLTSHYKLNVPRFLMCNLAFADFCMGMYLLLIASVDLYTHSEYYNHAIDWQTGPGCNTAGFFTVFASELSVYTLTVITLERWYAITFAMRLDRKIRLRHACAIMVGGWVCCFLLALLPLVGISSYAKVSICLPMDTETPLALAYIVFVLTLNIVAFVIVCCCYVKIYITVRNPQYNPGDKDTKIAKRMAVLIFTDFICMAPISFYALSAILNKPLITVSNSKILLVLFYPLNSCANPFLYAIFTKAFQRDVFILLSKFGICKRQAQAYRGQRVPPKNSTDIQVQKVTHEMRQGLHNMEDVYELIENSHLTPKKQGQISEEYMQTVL
Chain of Progesterone receptor (Homo sapiens) (P06401 whole entry, looked up): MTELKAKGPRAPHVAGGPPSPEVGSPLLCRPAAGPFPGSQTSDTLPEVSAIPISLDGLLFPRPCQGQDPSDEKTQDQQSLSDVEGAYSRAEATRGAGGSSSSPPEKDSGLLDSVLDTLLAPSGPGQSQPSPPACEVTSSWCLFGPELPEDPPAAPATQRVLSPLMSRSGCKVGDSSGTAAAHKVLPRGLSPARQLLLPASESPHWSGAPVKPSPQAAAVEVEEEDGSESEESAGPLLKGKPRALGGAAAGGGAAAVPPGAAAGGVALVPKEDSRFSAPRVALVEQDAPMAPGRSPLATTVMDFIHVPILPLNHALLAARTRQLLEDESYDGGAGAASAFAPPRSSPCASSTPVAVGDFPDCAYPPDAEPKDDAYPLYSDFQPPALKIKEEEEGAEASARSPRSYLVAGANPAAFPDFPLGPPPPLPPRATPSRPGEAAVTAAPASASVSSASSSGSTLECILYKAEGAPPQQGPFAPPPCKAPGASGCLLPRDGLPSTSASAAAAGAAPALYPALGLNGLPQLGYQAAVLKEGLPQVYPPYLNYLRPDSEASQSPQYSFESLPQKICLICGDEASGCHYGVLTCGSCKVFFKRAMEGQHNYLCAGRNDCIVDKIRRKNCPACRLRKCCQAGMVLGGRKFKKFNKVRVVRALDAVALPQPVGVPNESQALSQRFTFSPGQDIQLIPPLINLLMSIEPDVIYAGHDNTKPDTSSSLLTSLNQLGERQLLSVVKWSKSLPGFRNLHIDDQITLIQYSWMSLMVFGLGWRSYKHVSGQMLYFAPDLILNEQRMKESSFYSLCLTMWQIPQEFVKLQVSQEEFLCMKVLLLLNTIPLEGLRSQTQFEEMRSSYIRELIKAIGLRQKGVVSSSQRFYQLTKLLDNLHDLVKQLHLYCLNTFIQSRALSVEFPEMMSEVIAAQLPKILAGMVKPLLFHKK
Chain of Estrogen receptor (Homo sapiens) (P03372 whole entry, looked up): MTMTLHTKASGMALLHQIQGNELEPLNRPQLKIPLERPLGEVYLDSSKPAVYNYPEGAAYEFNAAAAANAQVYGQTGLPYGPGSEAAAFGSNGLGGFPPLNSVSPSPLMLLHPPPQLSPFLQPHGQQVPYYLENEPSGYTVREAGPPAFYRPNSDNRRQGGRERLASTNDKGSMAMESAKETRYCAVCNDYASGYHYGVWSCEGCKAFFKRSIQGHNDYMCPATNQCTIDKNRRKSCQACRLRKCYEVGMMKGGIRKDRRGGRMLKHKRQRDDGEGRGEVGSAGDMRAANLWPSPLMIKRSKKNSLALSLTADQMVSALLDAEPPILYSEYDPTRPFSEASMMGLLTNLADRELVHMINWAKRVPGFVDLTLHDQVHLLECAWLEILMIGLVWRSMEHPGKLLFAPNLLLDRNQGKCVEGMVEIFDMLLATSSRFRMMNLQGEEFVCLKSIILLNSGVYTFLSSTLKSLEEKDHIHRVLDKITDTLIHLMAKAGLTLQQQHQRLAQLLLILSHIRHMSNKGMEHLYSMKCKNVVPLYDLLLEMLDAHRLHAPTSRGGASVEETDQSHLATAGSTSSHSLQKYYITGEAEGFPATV

SMILES | outcome [1] | outcome [2] | outcome [3] | outcome [4] | Potency [5] | outcome [6] | outcome [7] | outcome [8] | outcome [9] | outcome [10] | outcome [11] | Potency [12] | Potency [13] | outcome [14] | outcome [15] | outcome [16] | Potency [17]
COC(=O)CCCCC(=O)O | inactive | inactive | inactive | inactive | inactive | inactive | inactive | inactive | inactive | inactive | inactive | inactive | inactive | inactive | inactive | inactive | –
CC1(C)Cc2cccc(N)c2O1 | inactive | inactive | inactive | inactive | inactive | inactive | inactive | inactive | – | inactive | – | inactive | inactive | inactive | inactive | inactive | –
O=C(CCCCC(=O)Nc1c(I)cc(I)c(C(=O)O)c1I)Nc1c(I)cc(I)c(C(=O)O)c1I | inactive | inactive | inactive | inactive | inactive | inactive | inactive | inactive | inactive | inactive | inactive | inactive | inactive | – | inactive | inactive | inactive
CC(C)c1ccc(C=O)cc1 | inactive | inactive | inactive | inactive | inactive | inactive | inactive | inactive | – | inactive | – | inactive | inactive | inactive | inactive | inactive | inactive
OCC(O)CN1CCN(c2ccccc2)CC1 (configuration not stated) | inactive | inactive | inactive | inactive | inactive | inactive | inactive | inactive | inactive | inactive | inactive | inactive | inactive | – | inactive | inactive | –
C[C@@H](O)C(=O)O | inactive | inactive | inactive | inactive | inactive | inactive | inactive | – | inactive | inactive | inactive | – | inactive | inactive | – | inactive | inactive
ONc1ccccc1 | inactive | inactive | inactive | inactive | inactive | inactive | inactive | inactive | – | inactive | – | inactive | inactive | inactive | inactive | inactive | –
Fc1ccccc1 | inactive | inactive | inactive | inactive | inactive | inactive | – | inactive | inactive | inactive | inactive | inactive | inactive | – | inactive | inactive | –
Cc1ccc(C(C)NC(=O)[C@@H](NC(=O)OC(C)C)C(C)C)cc1 (some centres not stated) | inactive | inactive | inactive | inactive | inactive | inactive | inactive | inactive | inactive | inactive | inactive | inactive | inactive | inactive | inactive | inactive | –
CC1=C(C(=O)O)N2C(=O)[C@@H](NC(=O)[C@H](N)c3ccccc3)[C@H]2SC1 | inactive | inactive | inactive | inactive | inactive | inactive | – | inactive | – | – | inactive | inactive | inactive | inactive | inactive | inactive | inactive
CC1=NN(c2ccc(S(=O)(=O)O)cc2)C(=O)C1 | inactive | inactive | inactive | inactive | inactive | inactive | inactive | – | inactive | inactive | – | inactive | inactive | – | – | inactive | –
CC1CCc2c(N3CCC(O)CC3)c(F)cc3c(=O)c(C(=O)O)cn1c23 (configuration not stated) | inactive | inactive | inactive | inactive | inactive | inactive | inactive | inactive | inactive | inactive | inactive | inactive | inactive | – | inactive | inactive | –
c1ccc(B(c2ccccc2)c2ccccc2)cc1 | inactive | inactive | inactive | inactive | inactive | inactive | – | inactive | – | – | inactive | inactive | 54.4 µM (active) | inactive | inactive | inactive | –
CC1CC(=O)CC(C)(C)C1 (configuration not stated) | inactive | inactive | inactive | inactive | inactive | inactive | – | – | inactive | inactive | inactive | inactive | inactive | inactive | – | inactive | inactive
